Assay results published in PubChem BioAssay AID1851 (National Center for Advancing Translational Sciences (NCATS), 2009).
Among all 16,000 compounds or so, about 5,800 (36%) were called active. Roughly 23% stayed inconclusive and do not appear here. This is one part of the list. Unmarked numbers belong to inactive results. Calls follow the shape of the dose curve; as a rule, active = well fitted curve in the direction sought with a large enough effect; inconclusive = small, poorly fitted or top-dose-only effect, or effect the other way; inactive = no such curve, though single readings can be large or run the other way.
% is scaled to controls: 0 for no effect and ±100 for the full control effect.

The molecules below were run against Cytochrome P450 2C19 (Homo sapiens) (UniProt P33261) (assay: Cytochrome panel assay with activity outcomes). Conditions: recombinant CYP, pro-luciferin dealkylation, luminescence, p450-cyp2c19; series mostly up to 57.1 µM; activity, negative = inhibition: at the top concentration.
Cytochrome P450 2C19 (Homo sapiens), sequence (P33261 whole entry, looked up): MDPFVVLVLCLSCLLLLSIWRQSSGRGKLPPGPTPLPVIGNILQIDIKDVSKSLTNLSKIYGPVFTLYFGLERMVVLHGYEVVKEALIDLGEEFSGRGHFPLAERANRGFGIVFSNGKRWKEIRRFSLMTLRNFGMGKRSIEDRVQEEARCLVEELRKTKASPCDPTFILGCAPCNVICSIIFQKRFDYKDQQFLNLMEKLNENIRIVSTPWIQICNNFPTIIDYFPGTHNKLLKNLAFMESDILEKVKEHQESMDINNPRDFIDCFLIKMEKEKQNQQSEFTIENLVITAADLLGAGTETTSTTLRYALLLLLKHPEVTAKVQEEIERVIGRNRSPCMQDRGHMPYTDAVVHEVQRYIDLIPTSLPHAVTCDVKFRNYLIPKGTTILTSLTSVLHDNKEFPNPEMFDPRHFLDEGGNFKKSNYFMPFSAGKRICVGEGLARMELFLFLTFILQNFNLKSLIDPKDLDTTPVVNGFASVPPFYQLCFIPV
For `CC(=O)N=c1sc(S(N)(=O)=O)nn1C`, the “activity, negative = inhibition” value was -1.35% [at 25.6 µM]. `Cn1sc(NC(=O)c2ccccc2)nc1=O` was tested, and the “activity, negative = inhibition” value was -23.1%. In the case of `O=C(O)c1[nH]c2c([N+](=O)[O-])cc([N+](=O)[O-])cc2c1C(=O)O`, the “activity, negative = inhibition” value is reported as 39.2% [at 11.4 µM]. With `COCCN1C(=O)C(=O)/C(=C(/O)c2cccc(OC)c2)C1c1ccc(C)o1` (centres undefined) the “activity, negative = inhibition” value was -7.14%. In the case of `CS(=O)(=O)c1ccccc1COC(=O)Nc1ccc(Cl)cc1`, the AC50 is reported as 2.51 µM (active). In the case of `CCOC(=O)c1c(NC(=O)Nc2ccccc2)sc(C)c1C`, the AC50 is reported as 5.01 µM (active). `N#Cc1cc2[nH]c(=O)c(=O)[nH]c2cc1[N+](=O)[O-]` was tested, and the “activity, negative = inhibition” value was -9.46%. In the case of `Cn1cc(-c2nc3cnc(Oc4ccccc4)nc3n(C3CC3)c2=O)c2ccccc21`, the “activity, negative = inhibition” value is reported as -13.9%. With `Cc1cnc(C(=O)OCC(=O)NC(C)C)cn1` the “activity, negative = inhibition” value was -27%. `N#Cc1c(NC(=O)C(F)(F)F)sc2c3c(=O)c4ccccc4c(=O)c=3oc3ccccc3c12` was tested, and the AC50 was 0.501 µM (active). Molecule `NCCSS(=O)(=O)CCN` has an activity, negative = inhibition of 4.15% [at 11.4 µM]. For `COCCn1c(=O)c(-c2ccc(OC)cc2)nc2cnc(Nc3cccc(OC)c3)nc21`, the “activity, negative = inhibition” value was -22.3%. `COC(=O)C/C=C\[C@@H](C)[C@@H](/C=N\OC[C@@H](O)[C@H]1O[C@H]2OC(C)(C)O[C@H]2[C@@H]1O)NS(=O)(=O)c1ccc(C)cc1` was tested, and the “activity, negative = inhibition” value was -25.2% [at 11.4 µM]. `COc1cnc(-c2ccccn2)nc1Oc1ccc(Cl)c2ccccc12` was tested, and the AC50 was 14.1 µM (active). With `CCOC(=O)N/N=C1/C[C@@H](O)[C@@H](O)[C@@H]2[C@@H]3C(=O)N(C(C)(C)C)C(=O)[C@H]3CC[C@@H]12` the “activity, negative = inhibition” value was -19.4% [at 11.4 µM]. With `CCNc1ncc2nc(-c3ccc(OC)cc3)c(=O)n(Cc3ccc(F)cc3)c2n1` the “activity, negative = inhibition” value was 5.68%. In the case of `Oc1oc(-c2ccccc2)nc1C=Nc1ccccc1`, the AC50 is reported as 3.98 µM (active). `CON/C=C(\C=Nc1ccccc1)c1ncc(C(F)(F)F)cc1Cl` was tested, and the AC50 was 3.55 µM (active). For `O=C(CNC(=O)c1cccs1)NCC(=O)OCc1ccc(Cl)cc1`, the AC50 was 6.31 µM (active). For `CCOc1ccc(-n2ccnc2SCC(=O)Nc2nnc(CC)s2)cc1`, the AC50 was 8.91 µM (active). `COc1ccccc1/C=N/NC(=O)CC(=O)Nc1ccc(Cl)c(Cl)c1` was tested, and the AC50 was 11.2 µM (active). `Cn1c(C(=O)Nc2ccccc2)cc2sccc21` was tested, and the AC50 was 2.51 µM (active). With `COc1cccc(Cn2c(=O)c(-c3cn(C)c4ccccc34)nc3cnc(OC)nc32)c1` the “activity, negative = inhibition” value was -30%. In the case of `O=c1cc(CSc2nnc(-c3cccnc3)n2-c2ccccc2F)nc2sccn12`, the “activity, negative = inhibition” value is reported as 11.8%. In the case of `CC(NC(=O)Cc1ccc(F)cc1)c1ccccc1` (centres undefined), the AC50 is reported as 11.2 µM (active). In the case of `N#Cc1cccc(-c2nc(NCc3ccccc3)c3ccccc3n2)c1`, the AC50 is reported as 6.31 µM (active). With `C1CCN(CC[C@@H]2CCCCN2)CC1` the activity, negative = inhibition was 0.696% [at 11.4 µM]. With `CCOC(=O)N1N=C(c2ccccc2)CC1(O)C(F)(F)F` (centres undefined) the AC50 was 15.8 µM (active). For `O=c1c2ccccc2nnn1CSc1ccc2c(c1)OCCO2`, the AC50 was 1.12 µM (active). With `Cc1ccc(NC(=O)CSc2nnc(-c3ccncc3)o2)cc1` the “activity, negative = inhibition” value was -29.9%. In the case of `Cc1csc(NC(=O)Cc2c[nH]c3ccccc23)n1`, the AC50 is reported as 7.08 µM (active). `c1c[nH]c(CN2CCN(Cc3ncc[nH]3)CC2)n1` showed an activity, negative = inhibition of -25.8% [at 11.4 µM]. In the case of `O=C(c1cnccn1)N1CCC2(CCCN(c3ccccc3)C2)CC1`, the AC50 is reported as 0.501 µM (active). For `CC(=O)COC(=O)CCc1nc2ccccc2[nH]c1=O`, the AC50 was 11.2 µM (active). In the case of `COc1ccc(-n2c(=O)c(-c3cn(C)c4ccccc34)nc3cnc(N4CCNCC4)nc32)cc1`, the “activity, negative = inhibition” value is reported as -40.5%. For `COc1cccc(OCC(=O)NN=C2c3ccccc3-c3ccccc32)c1`, the AC50 was 0.708 µM (active). With `COc1ccc(/C=C/C(=O)Nc2nc(C)cc(C)n2)cc1OC` the “activity, negative = inhibition” value was -10.2%. `CCc1ccc(OCC(=O)NC(=S)Nc2ccc(F)cc2)c(Br)c1` was tested, and the AC50 was 8.91 µM (active). `NC1=C2NC=N[C@@H]2N(C/C=C\c2ccccc2)C=N1` was tested, and the activity, negative = inhibition was 7.43% [at 11.4 µM]. In the case of `O=c1c2ccccc2c(-c2ccccc2)nn1Cc1ccc(Cl)cc1`, the AC50 is reported as 1.12 µM (active). For `CN1CCCN([C@@H](c2ccccc2)c2ccc(Cl)cc2)CC1`, the “activity, negative = inhibition” value was -31% [at 25.6 µM]. For `CCN(CC)CCCCCCCCOC(=O)c1cc(OC)c(OC)c(OC)c1`, the “activity, negative = inhibition” value was -15.4%. Work on `N[C@@H](Cc1c[nH]c2ccc([N+](=O)[O-])cc12)C(=O)O` yielded an activity, negative = inhibition of 34.9% [at 11.4 µM]. For `CCn1c2ccccc2c2cc(NS(=O)(=O)c3ccccc3C)ccc21`, the AC50 was 0.282 µM (active). `Clc1ccc(-c2noc(CN3CCCCC3)n2)cc1` was tested, and the AC50 was 1.58 µM (active). For `CCCN1C[C@@H](CSC)C[C@H]2c3cccc4[nH]cc(c34)C[C@@H]21`, the “activity, negative = inhibition” value was 43.8%. For `COc1ccc(-n2c(=O)c(C)nc3cnc(N4CCOCC4)nc32)cc1`, the “activity, negative = inhibition” value was -16.1%. With `CCCCN1C(=O)CN(CCc2ccccc2)C(=O)C1c1ccc(OC)cc1` (centres undefined) the AC50 was 7.08 µM (active). For `CCCS(=O)(=O)N1CCCC(C(=O)NCCCOC(C)C)C1` (centres undefined), the “activity, negative = inhibition” value was -15.6%. In the case of `Cn1cc(-c2nc3cnc(N4CCNCC4)nc3n(-c3ccccc3)c2=O)c2ccccc21`, the “activity, negative = inhibition” value is reported as -41.6%. With `Oc1ccc(Br)cc1CNn1cnnc1` the “activity, negative = inhibition” value was -29.1%. In the case of `CN1CCN(c2ncc3nc(-c4cn(C)c5ccccc45)c(=O)n(C)c3n2)CC1`, the “activity, negative = inhibition” value is reported as -41.2%. `CS(=O)(=O)N1CCC[C@@]2(CCN(C(=O)Nc3cccc(C#N)c3)C2)C1` was tested, and the “activity, negative = inhibition” value was 26.6%. For `COc1ccc2[nH]cc(CCNc3ncncc3-c3cccc(NS(C)(=O)=O)c3)c2c1`, the AC50 was 5.01 µM (active). With `CCOC(=O)CSc1cc(=O)n(C)c2cc(Cl)ccc12` the AC50 was 4.47 µM (active). With `COC(=O)C(NS(=O)(=O)c1ccc(NC(C)=O)cc1)C(C)C` (centres undefined) the AC50 was 3.16 µM (active). Work on `C/C(CC/C(C)=N/O)=N/O` yielded an activity, negative = inhibition of 6.8% [at 11.4 µM]. With `COc1cccc(-c2cc(C(F)(F)F)n3ncc(S(=O)(=O)c4ccccc4)c3n2)c1` the “activity, negative = inhibition” value was -17.7%. With `CCc1cc2c(NCCO)ncnc2s1` the “activity, negative = inhibition” value was -1.72%. In the case of `CCc1cc2c(NCc3ccco3)ncnc2s1`, the AC50 is reported as 4.47 µM (active). For `CCc1cc2c(=O)[nH]cnc2s1`, the “activity, negative = inhibition” value was -8.19%. `Nc1ccccc1S(N)(=O)=O` was tested, and the “activity, negative = inhibition” value was 28.3% [at 25.6 µM]. `Cc1ccc2nc(N/N=C/c3ccccc3C#N)nc(-c3ccccc3)c2c1` was tested, and the AC50 was 10 µM (active). With `Cc1nc(N/N=C/c2ccccc2)nc(N(C)c2ccccc2)c1[N+](=O)[O-]` the “activity, negative = inhibition” value was -26.7%. `Cc1ccc2nc(N/N=C\c3cccc(C)n3)cc(C)c2c1` showed an activity, negative = inhibition of -12.3% [at 11.4 µM]. `Cc1noc(C)c1C(=O)N1CCC2(CCCN(c3ccccc3)C2)CC1` was tested, and the “activity, negative = inhibition” value was 8.61%. `Cc1cccc(N2CCN(C(=O)CSCc3c(C)noc3C)CC2)c1C` was tested, and the AC50 was 17.8 µM (active). `Cc1ccc(NC(=S)Nc2nc(CC(=O)Nc3ccccc3)cs2)cc1` was tested, and the AC50 was 3.98 µM (active). `COCCn1c(=O)c(-c2cccc(C#N)c2)nc2cnc(N3CCOCC3)nc21` was tested, and the “activity, negative = inhibition” value was 12.2%. In the case of `CC(C)COc1ccc(C(=O)Nc2scc(-c3ccc(Cl)cc3Cl)c2C(N)=O)cc1`, the AC50 is reported as 2.82 µM (active). In the case of `COc1ccc(C(=O)Nc2scc(-c3ccc(Cl)cc3Cl)c2C(N)=O)cc1`, the AC50 is reported as 1.26 µM (active). In the case of `NC(=O)OC[C@H](O)COc1ccc(Cl)cc1`, the “activity, negative = inhibition” value is reported as -26.8% [at 25.6 µM]. `CCC1(C)Cc2c(sc3nnn(CC(=O)Nc4cccc5ccccc45)c(=O)c23)CO1` (centres undefined) was tested, and the AC50 was 15.8 µM (active). With `Cc1noc(C)c1C(=O)N1CCC2(CCCN(C(c3ccccc3)c3ccccc3)C2)CC1` the “activity, negative = inhibition” value was -32.8%. For `O=[N+]([O-])c1ccc([C@@H](Nc2ccccc2)c2ccc3cccnc3c2O)cc1`, the AC50 was 3.98 µM (active). With `C=CCNC(=S)N/N=C/c1ccc(OCc2ccccc2)cc1` the AC50 was “inactive”. For `COc1ccc(C(=O)Nc2ccc(OCC(F)(F)C(F)F)c(C(F)(F)F)c2)cc1OC`, the AC50 was 14.1 µM (active). `C=CCSc1nc(Oc2ccccc2)c2sccc2n1` was tested, and the AC50 was 2.24 µM (active). For `COc1ccc(Br)cc1/C=C/C(=O)Nc1c(C)cccc1C`, the AC50 was 4.47 µM (active). For `Cc1ccc(/C=C/C2=Cc3c(sc(NC(=O)CSc4n[nH]c(N)n4)c3C#N)C(C)(C)C2)o1`, the AC50 was 4.47 µM (active). `CO[C@H]1COC(=O)C/C=C\[C@H](C)[C@@H](NS(=O)(=O)c2ccc(C)cc2)COC(=O)CCC[C@@H]1C` showed an activity, negative = inhibition of -36% [at 11.4 µM]. With `Cc1cccc(-n2nnc3cnn(C)c3c2=O)c1` the “activity, negative = inhibition” value was -24.5%. For `COc1ncc2nc(-c3ccccc3)c(=O)n(-c3ccccc3)c2n1`, the “activity, negative = inhibition” value was -27.6%. `CCOc1ccccc1Nc1ccc(N)cc1S(=O)(=O)O` showed an activity, negative = inhibition of -16.1% [at 11.4 µM]. For `Nc1c(C(=O)NCc2ccccc2)sc2nc3c(cc12)C(=O)CCC3`, the “activity, negative = inhibition” value was -22.7%. Molecule `Nc1[nH]c(=O)nc2c1ncn2[C@H]1O[C@@H](CO)[C@@H](O)[C@@H]1O` has an activity, negative = inhibition of 25.3% [at 11.4 µM]. `Clc1ccccc1-c1nc(NCc2cccs2)c2ccccc2n1` was tested, and the AC50 was 7.94 µM (active). In the case of `Cc1nc(SCC(=O)c2ccc(Cl)s2)c2oc3ccccc3c2n1`, the AC50 is reported as 0.178 µM (active). `C/C(=N\N=C(c1ccccc1)c1ccccc1)c1cccs1` was tested, and the AC50 was 3.55 µM (active). Molecule `N[C@@H](CSCc1ccccc1)C(=O)O` has an activity, negative = inhibition of -4.77% [at 11.4 µM]. `COc1ccc2cc3cc(C(=O)Nc4ccc5c(c4)OCO5)oc3nc2c1` was tested, and the AC50 was 7.08 µM (active). For `O=c1onc2cnc3ccccc3n12`, the “activity, negative = inhibition” value was -36.2%. With `Cc1cccc(-c2n[nH]c([N+](=O)[O-])n2)c1` the “activity, negative = inhibition” value was -14.2%. With `Cn1c(=O)c(-c2ccccc2)nc2cnc(Oc3ccccc3)nc21` the “activity, negative = inhibition” value was -32.1%. For `CCn1c(SCC(=O)Nc2sc3c(c2C(N)=O)CCC(C)C3)nnc1-c1ccco1` (centres undefined), the AC50 was 7.08 µM (active). Work on `CC(C)N1CCN(c2ccncc2S(=O)(=O)N2CCCCC2)CC1` yielded an activity, negative = inhibition of -23.9% [at 11.4 µM]. With `CSc1nc(Sc2cccc(Cl)c2)c2ccccc2n1` the AC50 was 6.31 µM (active). In the case of `Cc1nn(C)c(Cl)c1NC(=O)OCc1ccc(F)cc1`, the AC50 is reported as 7.08 µM (active). In the case of `COc1ccc(C(=O)N/N=C2/C(=O)c3c(C)cc(C)cc3CC2(C)C)cc1`, the AC50 is reported as 3.98 µM (active).
